From PubChem BioAssay (NCI)
Where “and” joins values, the source holds several entries; their conditions need not be identical. Identical values can stand only once. The panel holds about 79,000 compounds, 15% with a hit somewhere; the sample as a whole holds those more often. Calls of active or inactive are those of the source. Cut-off read from the data, not from the text of the source: active = growth inhibition above about 70%; inactive = the rest.

Experiments:
[1] = NCI Yeast Anticancer Drug Screen. Data for the mec2-1 strain (AID 157); conditions: S. cerevisiae mec2-1 strain, active compounds read high
How it was run: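 Strain: mec2-1 (DNA repair/cell cycle alteration). Compound exposure, then growth measured; inhibition expressed relative to vehicle.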

[2] = NCI Yeast Anticancer Drug Screen. Data for the rad14 strain (AID 159);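 note: 0% = growth of vehicle-treated control cultures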; conditions: S. cerevisiae rad14 strain growth inhibition, active compounds read high
How it was run: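 Compound-treated yeast with a defined DNA-repair lesion; growth inhibition normalised to vehicle-treated cultures.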

[3] = NCI Yeast Anticancer Drug Screen. Data for the sgs1 mgt1 strain (AID 161);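 note: 0% = growth of cultures given vehicle only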; conditions: S. cerevisiae sgs1 mgt1 strain, active compounds read high
How it was run: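 Inhibition of yeast growth, normalised to vehicle-treated controls, is reported for a strain bearing genetic alterations in DNA damage repair.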

[4] = NCI Yeast Anticancer Drug Screen. Data for the CLN2oe strain (AID 163);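 note: 0% = growth of vehicle-only control cultures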; conditions: S. cerevisiae CLN2oe strain, active compounds read high
How it was run: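 Growth of a genetically modified yeast strain is measured after compound exposure and compared with cultures given vehicle alone.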

[5] = NCI Yeast Anticancer Drug Screen. Data for the cln2 rad14 strain (AID 165);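 note: 0% = growth equal to vehicle treated cultures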; conditions: S. cerevisiae cln2 rad14 strain, active compounds read high
How it was run: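 Compounds are applied to the cln2 rad14 yeast strain, and growth is then compared with that of vehicle-treated cultures to give inhibition.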

[6] = NCI Yeast Anticancer Drug Screen. Data for the bub3 strain (AID 167); conditions: S. cerevisiae bub3 mutant strain, active compounds read high
How it was run: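 Growth of a checkpoint-deficient yeast mutant is measured after compound exposure. Values represent inhibition relative to vehicle.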

[7] = NCI Yeast Anticancer Drug Screen. Data for the wt2 strain (AID 169);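 note: 0% = growth of vehicle-treated yeast cultures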; conditions: S. cerevisiae wt2 strain growth inhibition, active compounds read high
How it was run: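 This strain belongs to a panel of yeast strains with defined genetic alterations in DNA damage repair or cell cycle control. Compounds are applied, and growth inhibition is measured against vehicle-treated cultures.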

[8] = NCI Yeast Anticancer Drug Screen. Data for the mlh1 strain (AID 171);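 note: 0% = growth of vehicle-treated control cultures of the same strain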; conditions: S. cerevisiae mlh1 strain growth inhibition, active compounds read high
How it was run: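 Growth of the mutant yeast strain after compound exposure, expressed as inhibition relative to vehicle-only controls.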

[9] = NCI Yeast Anticancer Drug Screen. Data for the sgs1 strain (AID 173);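 note: 0% = growth of vehicle-only control cultures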; conditions: S. cerevisiae sgs1 mutant, active compounds read high
How it was run: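 Growth of a yeast strain bearing a defined genetic alteration is measured after compound treatment. Inhibition is expressed relative to vehicle-only controls.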

[10] = NCI Yeast Anticancer Drug Screen. Data for the mlh1 rad18 strain (AID 175); conditions: S. cerevisiae mlh1 rad18 strain growth inhibition, active compounds read high
How it was run: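 Read-out is yeast growth inhibition, calculated against vehicle-only controls. The compound was applied to a strain engineered with DNA damage repair alterations.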

[11] = NCI Yeast Anticancer Drug Screen. Data for the rad18 strain (AID 177); conditions: S. cerevisiae rad18 mutant growth inhibition, active compounds read high
How it was run: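 Growth of the mutant yeast strain after compound exposure, normalised to vehicle-only cultures.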

[12] = NCI Yeast Anticancer Drug Screen. Data for the rad52 strain (AID 147);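 note: 0% = growth of vehicle-treated control cultures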; conditions: S. cerevisiae rad52 mutant growth inhibition, active compounds read high
How it was run: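 Compounds are applied to a genetically defined yeast strain lacking normal DNA damage repair, and inhibition of growth is expressed relative to cultures given vehicle only.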

[13] = NCI Yeast Anticancer Drug Screen. Data for the wt1 strain (AID 149);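 note: 0% = growth of vehicle-treated wt1 cultures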; conditions: S. cerevisiae wt1 strain (SPY 50644) growth inhibition, active compounds read high
How it was run: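 Readout: yeast growth inhibition, normalised to vehicle controls, in the wt1 strain exposed to test compounds.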

[14] = NCI Yeast Anticancer Drug Screen. Data for the rad50EPP+ strain (AID 151);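 note: 0% = growth of vehicle-treated control cultures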; conditions: S. cerevisiae rad50 mutant strain, active compounds read high
How it was run: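 Compounds were applied to the rad50EPP+ yeast strain, which bears a defined DNA repair alteration, and growth inhibition was determined relative to vehicle-treated cultures.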

[15] = NCI Yeast Anticancer Drug Screen. Data for the mgt1 strain (AID 153); conditions: S. cerevisiae mgt1 mutant growth inhibition, active compounds read high
How it was run: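 Strain: mgt1 yeast, one of a set carrying defined DNA damage repair or cell cycle control alterations. Compound-treated growth compared with vehicle.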

[16] = NCI Yeast Anticancer Drug Screen. Data for the rad50 strain (AID 155);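 note: 0% = growth of vehicle-only cultures of the same strain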; conditions: S. cerevisiae rad50 strain growth inhibition, active compounds read high
How it was run: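 Compounds were tested on a yeast strain with an engineered DNA damage repair alteration; the reported value is growth inhibition normalised to vehicle treatment.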

[17] = at 5.0 µM (retest, dose inferred, filed as 0.5)
[18] = at 50.0 µM (retest, dose inferred, filed as 5.0)

Measured: growth inhibition

CC(C)OC(=O)Nc1ccc2nc(-c3cscn3)[nH]c2c1
active: [1]; at 100.0 µM 81% | [2]; at 100.0 µM 99% | [3]; at 50.0 µM 76% | [6]; [18] 81% | [6]; at 100.0 µM 97% | [7]; at 100.0 µM 97% | [8]; at 100.0 µM 96% | [9]; at 100.0 µM 97% | [10]; [18] 87% | [10]; at 50.0 µM 93.1% | [11]; at 100.0 µM 97%
inactive: [1]; [17] -4% | [1]; at 11.0 µM 8% | [1]; at 33.0 µM 16% | [1]; [18] 23% | [1]; at 50.0 µM -3.75% | [2]; at 1.2 µM -4% | [2]; at 3.7 µM -6% | [2]; at 11.0 µM -4% | [2]; at 33.0 µM 16% | [3]; [17] 1% | [3]; [18] 39% | [4]; at 1.2 µM -8% | [4]; at 3.7 µM -20% | [4]; at 11.0 µM -18% | [4]; at 33.0 µM -13% | [4]; at 100.0 µM 56% | [5]; [17] 8% | [5]; [18] 19% | [5]; at 50.0 µM 12.8% | [6]; at 1.2 µM -3% | [6]; at 3.7 µM -2% | [6]; [17] -1% | [6]; at 11.0 µM 4% | [6]; at 33.0 µM 25% | [6]; at 50.0 µM 7.85% | [7]; at 1.2 µM -1% | [7]; at 3.7 µM -2% | [7]; at 11.0 µM -4% | [7]; at 33.0 µM 2% | [8]; at 1.2 µM 1% | [8]; at 3.7 µM 1% | [8]; at 11.0 µM 3% | [8]; at 33.0 µM 16% | [9]; at 1.2 µM 2% | [9]; at 3.7 µM 3% | [9]; at 11.0 µM 8% | [9]; at 33.0 µM 18% | [10]; [17] 11% | [11]; at 1.2 µM -2% | [11]; at 3.7 µM -4% | [11]; at 11.0 µM -3% | [11]; at 33.0 µM 4%

COC1=C(N)C(=O)c2nc(-c3nc(C(=O)O)c(C)c(-c4ccc(OC)c(OC)c4O)c3N)ccc2C1=O
inactive: [3]; [17] 16% and 59% | [5]; [17] 13% and 49% | [6]; [17] 14% and 30%
active: [12]; at 1.2 µM 97% | [12]; at 3.7 µM 97% | [12]; at 11.0 µM 98% | [12]; at 33.0 µM 98% | [12]; at 100.0 µM 97% | [13]; at 1.2 µM 98% | [13]; at 3.7 µM 99% | [13]; at 11.0 µM 99% | [13]; at 33.0 µM 99% | [13]; at 100.0 µM 98% | [14]; at 1.2 µM 91% | [14]; at 3.7 µM 93% | [14]; at 11.0 µM 94% | [14]; at 33.0 µM 96% | [14]; at 100.0 µM 96% | [15]; at 1.2 µM 97% | [15]; at 3.7 µM 98% | [15]; at 11.0 µM 98% | [15]; at 33.0 µM 98% | [15]; at 100.0 µM 98% | [16]; at 1.2 µM 96% | [16]; at 3.7 µM 97% | [16]; [17] 96% and 98% | [16]; at 11.0 µM 97% | [16]; at 33.0 µM 98% | [16]; [18] 97% and 98% | [16]; at 50.0 µM 93.5% and 92.5% | [16]; at 100.0 µM 97% | [1]; at 1.2 µM 96% | [1]; at 3.7 µM 98% | [1]; [17] 97% and 99% | [1]; at 11.0 µM 99% | [1]; at 33.0 µM 99% | [1]; [18] 98% and 99% | [1]; at 50.0 µM 94% | [1]; at 100.0 µM 98% | [2]; at 1.2 µM 98% | [2]; at 3.7 µM 98% | [2]; at 11.0 µM 98% | [2]; at 33.0 µM 98% | [2]; at 100.0 µM 98% | [3]; [18] 98% and 96% | [3]; at 50.0 µM 94.2% and 93.8% | [4]; at 1.2 µM 89% | [4]; at 3.7 µM 93% | [4]; at 11.0 µM 96% | [4]; at 33.0 µM 97% | [4]; at 100.0 µM 96% | [5]; [18] 98% and 92% | [5]; at 50.0 µM 93% and 92.2% | [6]; at 1.2 µM 95% | [6]; at 3.7 µM 97% | [6]; at 11.0 µM 98% | [6]; at 33.0 µM 97% | [6]; [18] 98% and 93% | [6]; at 50.0 µM 94% and 92.8% | [6]; at 100.0 µM 98% | [7]; at 1.2 µM 91% | [7]; at 3.7 µM 97% | [7]; at 11.0 µM 97% | [7]; at 33.0 µM 98% | [7]; at 100.0 µM 97% | [8]; at 1.2 µM 95% | [8]; at 3.7 µM 98% | [8]; at 11.0 µM 98% | [8]; at 33.0 µM 98% | [8]; at 100.0 µM 97% | [9]; at 1.2 µM 95% | [9]; at 3.7 µM 97% | [9]; at 11.0 µM 98% | [9]; at 33.0 µM 98% | [9]; at 100.0 µM 97% | [10]; [17] 97% and 99% | [10]; [18] 97% and 98% | [10]; at 50.0 µM 93% and 92.5% | [11]; at 1.2 µM 96% | [11]; at 3.7 µM 98% | [11]; at 11.0 µM 98% | [11]; at 33.0 µM 97% | [11]; at 100.0 µM 97%
